MCF10A rerep: induces DNA re-replication in MCF 10a normal breast cells; MCF 10A DNA re-replication, Hoechst nuclear intensity, 48 h; Potency, µM (top dose mostly 46.1 µM), without a hit: at the highest dose activity, positive = re-replication, most hits filed as activators; 350,000 tested, 2.9% active; further: potency means the concentration at half of the fitted maximal effect; % of control where 0% means no effect; nearly all actives have a fitted effect of over 50% in size
S-ASM inh: human S-ASM enzyme inhibition; P17405; placental ASM, HMU-PC fluorogenic substrate, 60 min; Potency, µM (series often up to 57.5 µM), for inactives: at the highest dose activity change, negative = inhibition, usual class: inhibitors; 340,000 tested, 0.006% active; further: potency means the concentration at half of the fitted maximal effect
Target sequence (P17405 47-631 limits assumed): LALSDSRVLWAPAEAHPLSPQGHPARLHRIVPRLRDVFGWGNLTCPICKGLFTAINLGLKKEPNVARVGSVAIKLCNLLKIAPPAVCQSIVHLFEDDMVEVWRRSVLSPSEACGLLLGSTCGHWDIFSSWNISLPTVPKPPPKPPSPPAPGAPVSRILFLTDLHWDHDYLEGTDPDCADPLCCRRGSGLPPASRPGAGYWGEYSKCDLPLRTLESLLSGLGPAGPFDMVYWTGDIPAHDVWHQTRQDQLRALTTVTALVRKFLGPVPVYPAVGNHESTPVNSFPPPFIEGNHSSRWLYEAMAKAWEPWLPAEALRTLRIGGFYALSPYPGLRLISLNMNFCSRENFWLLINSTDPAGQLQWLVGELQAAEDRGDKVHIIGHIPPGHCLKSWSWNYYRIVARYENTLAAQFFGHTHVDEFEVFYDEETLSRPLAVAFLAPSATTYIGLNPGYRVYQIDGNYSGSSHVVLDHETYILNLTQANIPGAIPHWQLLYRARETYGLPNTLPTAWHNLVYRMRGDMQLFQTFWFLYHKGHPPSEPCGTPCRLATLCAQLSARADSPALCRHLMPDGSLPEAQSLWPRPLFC
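Human placenta-derived ASM preincubated with compound 10 min at room temperature, then reacted with 9 uM (final) fluorogenic HMU-PC substrate for 60 min at 37 C. Stop solution raises pH to 10; fluorescence read at Ex 386/Em 447 nm.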
SW480 rerep: DNA re-replication induction in SW480 cells | 340,000 tested, 1.8% active | Potency, µM (highest dose often 46.1 µM), for inactives: at the top dose re-replication activation, actives largely listed as activators | SW480 DNA re-replication, Hoechst DNA content imaging, 48 h; further: potency means the concentration at half of the fitted maximal effect; % of control where 0% means no effect; nearly all actives have a fitted effect of over 55% in size
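Per well, 250 cells were exposed to pinned compound for 48 hr. Nuclear DNA was visualised with Hoechst (40 min, 37 C) and total object intensity recorded by fluorescence scanning.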
KB-3-1 cytotox: kills parental KB-3-1 adenocarcinoma cells | Potency, µM (doses to about 46.1 µM), most hits filed as cytotoxic | KB-3-1 viability, CellTiter-Glo ATP luminescence, 72 h | 400,000 tested, 1.4% active; further: potency means the concentration at half of the fitted maximal effect; on the % scale 0 is the no-effect control and ±100 the full control effect; nearly all actives have a fitted effect of over 60% in size
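Parental KB-3-1 viability, qHTS format: 72 h compound exposure, 37 °C; CellTiter-Glo; media-only wells and DMSO plates as controls; concentration-effect fits on corrected data.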
Giardia killer: Giardia lamblia killing. Giardia lamblia trophozoite viability. activity change, % at 7.66 µM, hits read low. 340,000 tested, 0.15% active. AID 540267; in the data active means activity change below about -80%; inconclusive means between about -30% and that limit;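 further: parasites exposed to compound for two days anaerobically before the ATP read; on the % scale 0 is the no-effect control and ±100 the full control effect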
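Giardia trophozoites, 100 cells per well, were exposed to compounds for 48 hrs at 37 deg C under anaerobic conditions; viability was then read as ATP content by bioluminescence after 15-30 min at room temperature.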
KB-V1 cytotox: kills drug-selected multidrug resistant KB-V1 cells. KB-V1 MDR cells viability, CellTiter-Glo, 72 h. Potency, µM (doses to about 46.1 µM), actives largely listed as cytotoxic. 400,000 tested, 3.4% active. AID 1347076; further: potency means the concentration at half of the fitted maximal effect; on the % scale 0 is the no-effect control and ±100 the full control effect; nearly all actives have a fitted effect of over 60% in size
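Cells of the MDR subline KB-V1 are plated, dosed with compound at multiple concentrations, and incubated 72 h at 37 degrees C; CellTiter-Glo is then added and luminescence read after 10 min.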
* hit, by the source's call; i = inactive; u = inconclusive; x = no result shown; [ ] = another dose, or the depositor's remark. Rows were chosen to be rich in hits. Some 6.9% of all compounds tested hit in one or more screens of this group. Unless noted, the call rests on the fitted dose curve; in most records, active means well fitted curve in the direction sought with a large enough effect; inconclusive means small, poorly fitted or top-dose-only effect, or another doubt; inactive means no such curve, though single readings can be large; an effect the other way counts as inactive or inconclusive.

SMILES | MCF10A rerep | S-ASM inh | SW480 rerep | KB-3-1 cytotox | Giardia killer | KB-V1 cytotox
CCn1cc[n+](C)c1P(c1ccccc1)c1ccccc1 | -0.8% | 1.3% | -1.5% | 7.31µM* | -9.7 | i
O=C(NCC1COc2ccccc2O1)c1cccc(S(=O)(=O)N2CCCCC2)c1 (configuration not stated) | 3.4% | -0.1% | 3.3% | u | 7.9 | i
CCOC(=O)N1CCc2c(sc3c2C(=O)NC(c2ccc(C(=O)OC)cc2)N3)C1 (configuration not stated) | x | x | x | i | x | i
NC1=C(Cl)C(=O)c2ccc(S(N)(=O)=O)cc2C1=O | 1.46µM* | -2.1% | 0.731µM* | u | -5.9 | u
CC(C)(C)c1ccc(C(=O)NC2=NC(c3cccc(F)c3)CC(=O)N2)cc1 (configuration not stated) | x | x | x | i | x | i
COc1ccccc1C(=O)Nc1ccccc1SC(=O)c1ccccc1OC | 20.6µM* | -1.0% | u | u | 6.8 | i
CCN(C(=O)CCS(=O)(=O)c1cc2c(cc1C)NC(=O)CO2)c1cccc(C)c1 | x | x | x | i | x | u
COc1ccc(CNc2ncnc3c2[nH]c2cc(OC)c(OC)cc23)cc1 | u | -29.6% | 21.7% | i | 23.2 | i
O=C(c1cc(Br)ccc1O)N(Cc1ccco1)Cc1cccs1 | x | x | x | u | 8.9 | i
Fc1ccc2[nH]c3c(N4CCc5ccccc5C4)ncnc3c2c1 | u | 2.4% | -14.4% | u | -2.7 | 6.51µM*
COCCOC(=O)C1=C(C)NC(C)=C(C(=O)OCCOC)C1/C=C/c1ccccc1OC | 0.1% | 155.2% | 4.2% | i | -4.8 | i
COc1cc(OC)cc(-c2sc3ccc(OC)cc3c2-c2ccc(OCCN3CCCCC3)cc2)c1 | 18.4µM* | u | u | i | -9.1 | i
Cc1noc(C)c1CSc1nnnn1-c1ccc(Cl)cc1 | 19.5% | -3.3% | 2.1% | i | -1.9 | i
CC1=CC(C)=Nc2ccccc2N1 | 20.6µM* | 9.1% | -9.6% | i | 3.1 | i
Cc1cc(C)nc(SCNC(=O)c2ccccc2)n1 | u | 4.9% | 5.8µM* | i | -17.2 | i
COc1ccccc1N1CCN(C(=O)CSc2n[nH]c(-c3ccccc3Cl)n2)CC1 | x | x | x | i | x | i
Cc1ccc(/C=C/C(=O)N2CCN(c3ccc(F)cc3)CC2)o1 | u | 1.6% | -0.8% | u | 10.1 | 18.4µM*
COc1ccccc1N1CCN(/N=C/c2ccc(O)c(O)c2)CC1 | 17.4% | -1.2% | 13µM* | i | 12.4 | i
COc1ccc(S(=O)(=O)N2CCOC2CNC(=O)C(=O)NCCc2ccc(OC)c(OC)c2)cc1 (configuration not stated) | 9.7% | 1.5% | 12.3% | u | 9.6 | 18.4µM*
O=C(/C=C/c1ccc(Br)cc1)c1ccc(NC2=NCCCS2)cc1 | 5.17µM* | -21.7% | 4.61µM* | 20.6µM* | -17.5 | i
O=C1Nc2ccc(S(=O)(=O)N3CCCCCC3)c3cccc1c23 | 20.6µM* | 119.2% | -0.2% | i | 12.1 | i
C[C@@H]1C(c2ccc(F)cc2)=NN(c2ccccc2)[C@H]1C(=O)N1CCOC1=O | u | 138.7% | 2.7% | u | 36.5 | i
COc1ccc(-c2cc(-c3nnc(COC(=O)c4ccc(O)cc4)o3)c3ccccc3n2)cc1OC | u | 32.1% | u | i | 18.2 | u
Cc1cc(NC(=O)CSc2nnc(CNC(=O)c3c(F)cccc3F)o2)no1 | 1.7% | 2.2% | -30.8% | i | -17.2 | u
CC12CCC(C)(c3nc4ccccc4nc31)C2(C)C | 4.0% | -0.5% | -5.4% | i | -3.8 | i
SMILES | MCF10A rerep | S-ASM inh | SW480 rerep | KB-3-1 cytotox | Giardia killer | KB-V1 cytotox
CCOc1cc(C(=O)N/N=C/C2CC=CCC2)cc(OCC)c1OCC (configuration not stated) | u | 3.2% | 23.1µM* | i | -3.2 | i
Cc1cc(C)c(C(=O)N2CCCC(CNS(=O)(=O)c3cccs3)C2)o1 (configuration not stated) | -31.9% | 1.3% | -10.0% | i | 0.8 | i
O=S(=O)(NCCc1nnc2ccc(SCc3ccccc3Cl)nn12)c1ccccc1 | x | x | x | u | x | i
CCCCOc1ccc(C(=O)N(Cc2nc(-c3ccc(Cl)cc3)no2)C(C)C)cc1 | x | x | x | i | x | i
Cc1cccc(NC(=S)NCc2ccc3c(c2)cc(C)n3C)c1C | 13µM* | -12.2% | u | u | -13.1 | i
Cc1cccc(/C=C/C(=O)c2ccc(NC3=NCCCS3)cc2)c1 | u | -4.4% | 9.2µM* | u | -5.8 | u
Cc1ccc(C(C2C(=O)CC(C)(C)CC2=O)C2C(=O)CC(C)(C)CC2=O)s1 | 18.4µM* | 1.8% | 0.5% | i | -0.4 | i
O=C(CSc1ncc2c(n1)-c1ccc(Cl)cc1N(Cc1ccccc1)S2(=O)=O)Nc1ccccc1C(F)(F)F | x | x | x | i | x | i
O=C(NC(=S)Nc1nc(-c2ccc(Cl)cc2)cs1)c1cccs1 | u | -3.6% | -136.9% | i | -12.1 | i
Nc1nc(COC(=O)CCC(=O)c2ccccc2)nc(Nc2ccccc2)n1 | 13.0% | 2.2% | -46.1% | i | -9.5 | i
CCCCOCCCNC(=S)Nc1ccc(S(=O)(=O)N2CCOCC2)cc1 | 19.5% | 0.0% | 63.2% | u | -0.4 | 18.4µM*
COc1cccc(CNCc2c(C(=O)O)c(C)n(Cc3ccc(F)cc3Cl)c2C)c1OC | x | x | x | i | x | i
COc1ccc(OC)c(NC(=O)C2(C)CCN2Cc2ccc(SC)cc2)c1 (configuration not stated) | x | x | x | i | x | i
CN(CC(=O)Nc1ccc(Br)cc1)S(=O)(=O)c1cccc2nsnc12 | x | x | x | i | x | i
CCN(C(=O)CSc1nc(-c2ccc(C(C)C)cc2)no1)c1cccc(C)c1 | x | x | x | i | x | i
Clc1ncnc2c1oc1ccccc12 | 6.5% | -2.5% | 29.6% | u | 1.1 | i

Screening results deposited in PubChem by National Center for Advancing Translational Sciences (NCATS).
